Measurements as given in PubChem BioAssay (EPA / NIEHS).
Values joined by “and” are separate entries in the source; they are usually repeats but may differ in a detail not shown here. Equal values may be shown once. Inconclusive results are not listed. Active and inactive are the calls of the source. How the source made its calls, unless noted: active means hit-call score of the fitted dose curve at least 0.9, where 1 is the maximum; inconclusive means response in the unintended direction; inactive means score below 0.9.

Legend:
[1] = biological target: human Norepinephrine Transporter (NET), SLC6A2 (gene 6530) (UniProt P23975); experiment: NVS_TR_hNET: NovaScreen (NVS) Transporter Assay for human Norepinephrine Transporter (NET) (AID 2283377);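 further: cell-free membrane protein extracted from CHO cells expressing human NET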;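 on AC50: displacement of radioligand from human NET seen as loss of scintillation signal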
Chain of human Norepinephrine Transporter (NET), SLC6A2 (gene 6530) (P23975 whole entry, looked up): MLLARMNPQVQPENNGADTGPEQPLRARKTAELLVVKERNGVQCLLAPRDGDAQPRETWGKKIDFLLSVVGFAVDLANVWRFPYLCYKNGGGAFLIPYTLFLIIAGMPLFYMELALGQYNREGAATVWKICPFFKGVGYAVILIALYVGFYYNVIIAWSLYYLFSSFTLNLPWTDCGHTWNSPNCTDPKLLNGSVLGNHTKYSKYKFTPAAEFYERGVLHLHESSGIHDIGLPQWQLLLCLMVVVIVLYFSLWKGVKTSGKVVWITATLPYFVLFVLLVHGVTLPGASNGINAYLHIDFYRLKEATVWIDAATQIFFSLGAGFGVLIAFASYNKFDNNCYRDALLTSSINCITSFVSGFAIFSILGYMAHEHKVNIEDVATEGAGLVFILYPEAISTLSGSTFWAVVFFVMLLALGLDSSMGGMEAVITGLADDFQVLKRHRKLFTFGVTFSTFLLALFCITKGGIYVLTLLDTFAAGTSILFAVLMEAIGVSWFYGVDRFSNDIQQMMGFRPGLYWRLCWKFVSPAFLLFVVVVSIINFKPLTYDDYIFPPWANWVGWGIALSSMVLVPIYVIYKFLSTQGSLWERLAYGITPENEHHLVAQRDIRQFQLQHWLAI
How it was run: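 CHO cell extracts expressing the transporter; tritiated or iodinated tracer displaced competitively; filtration plus scintillation readout at 1 h. Single-point duplicates at 25 uM, concentration series for follow-up; activity = signal drop relative to DMSO.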

[2] = biological target: mouse Estrogen Receptor alpha (Era), Esr1 (gene 13982) (UniProt P19785); experiment: NVS_NR_mERa: NovaScreen (NVS) Nuclear Receptor Binding Assay for mouse Estrogen Receptor alpha (Era) (AID 2283378);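 further: hit means loss of bound radioligand signal relative to DMSO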
Chain of mouse Estrogen Receptor alpha (Era), Esr1 (gene 13982) (P19785 whole entry, looked up): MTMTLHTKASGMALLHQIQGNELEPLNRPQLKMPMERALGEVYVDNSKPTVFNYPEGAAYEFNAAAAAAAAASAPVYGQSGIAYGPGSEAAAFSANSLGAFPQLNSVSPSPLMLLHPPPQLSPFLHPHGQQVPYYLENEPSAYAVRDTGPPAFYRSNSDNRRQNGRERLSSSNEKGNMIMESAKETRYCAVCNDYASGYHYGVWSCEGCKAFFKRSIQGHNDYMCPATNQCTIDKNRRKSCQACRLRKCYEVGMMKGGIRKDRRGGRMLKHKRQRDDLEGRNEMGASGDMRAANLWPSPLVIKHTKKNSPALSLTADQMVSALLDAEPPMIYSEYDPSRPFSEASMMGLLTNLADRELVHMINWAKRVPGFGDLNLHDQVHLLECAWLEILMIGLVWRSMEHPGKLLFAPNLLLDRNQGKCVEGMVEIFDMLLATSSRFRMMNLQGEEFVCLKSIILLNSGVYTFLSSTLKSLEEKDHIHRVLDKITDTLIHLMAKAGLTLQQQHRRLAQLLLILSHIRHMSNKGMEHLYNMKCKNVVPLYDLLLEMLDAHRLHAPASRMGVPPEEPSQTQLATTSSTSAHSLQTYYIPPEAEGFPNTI
How it was run: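 Test chemicals competed against a specific radioligand for binding to cell-free mouse Era. Duplicate wells at 25 uM were read 18 hours later by filter-based radiodetection, with loss of signal against DMSO scored as activity.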

[3] = biological target: Agonist Androgen Response Element (ARE), AR (gene 367) (UniProt P10275); experiment: OT_AR_ARELUC_AG_1440: Odyssey Thera (OT) 24-hour CHO-K1 Luciferase Assay for Agonist Androgen Response Element (ARE) (AID 2283379)
Chain of Agonist Androgen Response Element (ARE), AR (gene 367) (P10275 whole entry, looked up): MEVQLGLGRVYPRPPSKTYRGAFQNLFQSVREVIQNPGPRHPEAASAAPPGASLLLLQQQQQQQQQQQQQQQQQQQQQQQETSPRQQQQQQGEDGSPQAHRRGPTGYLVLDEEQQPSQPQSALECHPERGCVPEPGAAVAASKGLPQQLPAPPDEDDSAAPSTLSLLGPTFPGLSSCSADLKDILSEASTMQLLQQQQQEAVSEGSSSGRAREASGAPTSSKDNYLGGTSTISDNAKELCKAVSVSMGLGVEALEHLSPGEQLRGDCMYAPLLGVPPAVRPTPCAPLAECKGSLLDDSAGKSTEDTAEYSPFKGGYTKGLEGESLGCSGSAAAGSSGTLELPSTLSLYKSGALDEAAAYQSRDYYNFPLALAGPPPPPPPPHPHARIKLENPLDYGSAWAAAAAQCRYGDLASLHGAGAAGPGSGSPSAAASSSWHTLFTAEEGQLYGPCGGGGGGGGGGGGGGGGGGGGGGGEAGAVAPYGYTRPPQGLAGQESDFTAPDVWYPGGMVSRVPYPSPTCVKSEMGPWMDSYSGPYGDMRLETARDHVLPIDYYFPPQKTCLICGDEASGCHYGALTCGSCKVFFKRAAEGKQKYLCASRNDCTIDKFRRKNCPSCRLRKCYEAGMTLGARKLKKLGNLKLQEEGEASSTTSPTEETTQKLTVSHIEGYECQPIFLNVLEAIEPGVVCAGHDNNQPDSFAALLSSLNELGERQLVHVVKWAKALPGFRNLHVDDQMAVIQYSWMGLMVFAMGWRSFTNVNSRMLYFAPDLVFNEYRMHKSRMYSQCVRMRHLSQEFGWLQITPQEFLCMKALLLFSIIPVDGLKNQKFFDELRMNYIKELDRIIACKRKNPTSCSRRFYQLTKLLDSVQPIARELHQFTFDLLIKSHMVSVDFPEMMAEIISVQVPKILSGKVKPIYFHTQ
How it was run: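 Gain-of-signal reporter endpoint: cells (CHO-K1, hamster) are treated 24 h, luciferin/ATP reagent added, and luminescence compared with DMSO baseline.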

[4] = biological target: Estrogen receptor (Homo sapiens) (UniProt P03372); experiment: OT_ERa_GFPERaERE_0480: Odyssey Thera (OT) 8-hour HeLa Transcription Induction Assay for Estrogen Receptor (AID 2283381; active means hit-call score of the fitted dose curve at least 0.9, where 1 is the maximum; inactive means score below 0.9)
Chain of Estrogen receptor (Homo sapiens) (P03372 whole entry, looked up): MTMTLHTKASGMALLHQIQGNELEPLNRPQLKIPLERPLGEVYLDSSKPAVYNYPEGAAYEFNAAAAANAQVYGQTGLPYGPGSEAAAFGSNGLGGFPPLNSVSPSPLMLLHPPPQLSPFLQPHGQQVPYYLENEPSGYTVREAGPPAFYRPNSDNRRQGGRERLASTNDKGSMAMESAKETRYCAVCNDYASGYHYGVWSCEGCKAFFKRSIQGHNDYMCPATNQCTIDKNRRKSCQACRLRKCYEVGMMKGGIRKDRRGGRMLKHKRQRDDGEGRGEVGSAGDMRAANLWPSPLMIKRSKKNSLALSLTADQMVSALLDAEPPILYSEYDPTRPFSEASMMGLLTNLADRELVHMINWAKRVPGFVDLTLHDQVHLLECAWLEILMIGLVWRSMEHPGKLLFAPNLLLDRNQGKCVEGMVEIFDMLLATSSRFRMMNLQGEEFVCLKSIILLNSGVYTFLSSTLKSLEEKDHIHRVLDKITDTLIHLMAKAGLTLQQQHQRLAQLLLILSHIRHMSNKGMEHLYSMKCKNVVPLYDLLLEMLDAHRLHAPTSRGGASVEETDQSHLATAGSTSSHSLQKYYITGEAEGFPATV
How it was run: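 Fluorescence microscopy with high-content image analysis measures ERE-driven GFP induction in HeLa cells at 8 h post-dose. Increases fitted against DMSO baseline.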

[5] = biological target: Estrogen receptor (Homo sapiens) (UniProt P03372); experiment: OT_ERa_GFPERaERE_0120: Odyssey Thera (OT) 2-hour HeLa Transcription Induction Assay for Estrogen Receptor (AID 2283382)
How it was run: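 Fluorescence-microscopy images of the GFP-ERα/ERE reporter, scored by high-content image algorithms, give the readout. HeLa exposure lasted 2 h, and only signal increase over DMSO was fitted.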

[6] = biological target: Peroxisome proliferator-activated receptor gamma (Homo sapiens) (UniProt P37231); experiment: OT_PPARg_PPARgSRC1_0480: Odyssey Thera (OT) 8-hour Protein-Complementation Assay for Peroxisome Proliferator-activated Receptor Gamma / SRC-1 Co-activator (AID 2283387);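 further: nuclear to cytoplasmic split Venus YFP fluorescence ratio reporting PPARg SRC-1 interaction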
Chain of Peroxisome proliferator-activated receptor gamma (Homo sapiens) (P37231 whole entry, looked up, the tested form may be a part): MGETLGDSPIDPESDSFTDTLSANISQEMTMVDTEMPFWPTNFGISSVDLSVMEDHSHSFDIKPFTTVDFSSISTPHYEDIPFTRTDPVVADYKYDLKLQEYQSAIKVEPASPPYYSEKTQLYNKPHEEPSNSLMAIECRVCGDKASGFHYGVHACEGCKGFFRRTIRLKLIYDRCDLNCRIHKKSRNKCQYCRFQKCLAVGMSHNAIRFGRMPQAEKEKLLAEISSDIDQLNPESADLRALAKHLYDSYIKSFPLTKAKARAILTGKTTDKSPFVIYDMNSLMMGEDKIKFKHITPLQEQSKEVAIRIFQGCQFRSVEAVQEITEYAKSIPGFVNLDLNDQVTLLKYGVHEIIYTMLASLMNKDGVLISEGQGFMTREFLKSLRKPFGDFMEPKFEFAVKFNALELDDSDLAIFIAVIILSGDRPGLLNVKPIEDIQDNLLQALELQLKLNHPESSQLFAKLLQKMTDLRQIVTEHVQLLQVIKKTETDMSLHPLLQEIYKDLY
How it was run: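 HEK293T transiently transfected with PPARg and SRC-1 fused to Venus YFP fragments, compounds 8 h at 37C. Fixed, Draq5-stained cells imaged; nuclear/cytoplasmic 488 nm fluorescence ratio over at least 350 cells per image; gain fitted versus DMSO.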

[7] = biological target: Peroxisome proliferator-activated receptor gamma (Homo sapiens) (UniProt P37231); experiment: OT_PPARg_PPARgSRC1_1440: Odyssey Thera (OT) 24-hour Protein-Complementation Assay for Peroxisome Proliferator-activated Receptor Gamma/ SRC-1 Co-activator (AID 2283388)
How it was run: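 Transient HEK293T, YFP fragments 1-158/159-239 (mutant IFP1/IFP2) fused to PPARg/SRC-1; 24 h dosing; fix 4% formaldehyde, Draq5; Opera imaging 488/635 nm; N/C ratio, gain vs DMSO.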

[8] = biological target: Estrogen receptor beta (Homo sapiens) (UniProt Q92731); experiment: OT_ER_ERbERb_1440: Odyssey Thera (OT) 24-hour HEK293T Protein-Complementation Assay for Estrogen Receptor-beta/-beta Homodimer (AID 2283380);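 further: scored as signal increase over DMSO baseline for both agonists and antagonists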
Chain of Estrogen receptor beta (Homo sapiens) (Q92731 whole entry, looked up, the tested form may be a part): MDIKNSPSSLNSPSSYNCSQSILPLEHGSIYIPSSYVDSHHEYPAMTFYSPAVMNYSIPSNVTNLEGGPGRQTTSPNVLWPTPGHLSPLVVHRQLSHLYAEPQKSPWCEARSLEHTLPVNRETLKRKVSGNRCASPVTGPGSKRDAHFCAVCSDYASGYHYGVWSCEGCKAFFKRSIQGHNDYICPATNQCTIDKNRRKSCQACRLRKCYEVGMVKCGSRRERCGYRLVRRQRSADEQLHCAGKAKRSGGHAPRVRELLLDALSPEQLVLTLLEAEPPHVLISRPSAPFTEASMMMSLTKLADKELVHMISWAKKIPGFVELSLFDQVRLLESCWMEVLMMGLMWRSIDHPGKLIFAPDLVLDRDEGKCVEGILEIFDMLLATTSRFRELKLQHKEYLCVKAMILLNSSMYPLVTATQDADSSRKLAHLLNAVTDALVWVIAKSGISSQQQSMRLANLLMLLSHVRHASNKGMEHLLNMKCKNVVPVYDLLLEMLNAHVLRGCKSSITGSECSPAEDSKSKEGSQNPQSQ
How it was run: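 HEK293T cells stably expressing ER beta LBD (aa 310-547) homodimer fragment-complementation reporter, dosed 24 h. Cells formaldehyde-fixed, Draq5-stained; gain in nuclear (agonist) or nuclear plus cytoplasmic (antagonist) fluorescence versus DMSO read by laser scanning cytometry.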

[9] = biological target: Bile acid receptor (Homo sapiens) (UniProt Q96RI1); experiment: OT_FXR_FXRSRC1_0480: Odyssey Thera (OT) 8-hour HEK293T Protein-Complementation Assay for Farnesoid X receptor/SRC-1 Co-activator (AID 2283383)
Chain of Bile acid receptor (Homo sapiens) (Q96RI1 whole entry, looked up, the tested form may be a part): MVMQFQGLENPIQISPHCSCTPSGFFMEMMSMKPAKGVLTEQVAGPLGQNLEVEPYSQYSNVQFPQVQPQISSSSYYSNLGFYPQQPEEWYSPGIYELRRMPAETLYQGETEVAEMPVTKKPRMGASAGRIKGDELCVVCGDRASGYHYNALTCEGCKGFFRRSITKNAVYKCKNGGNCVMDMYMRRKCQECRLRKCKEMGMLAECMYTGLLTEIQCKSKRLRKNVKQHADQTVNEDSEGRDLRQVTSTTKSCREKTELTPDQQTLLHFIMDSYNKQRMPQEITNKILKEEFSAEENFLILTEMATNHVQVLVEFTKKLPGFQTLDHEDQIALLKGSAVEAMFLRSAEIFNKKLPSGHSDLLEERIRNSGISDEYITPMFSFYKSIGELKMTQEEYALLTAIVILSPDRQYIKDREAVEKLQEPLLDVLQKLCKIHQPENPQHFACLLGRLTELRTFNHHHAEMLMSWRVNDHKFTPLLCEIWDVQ
How it was run: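 Binding of FXR to coactivator SRC-1 was read as fluorescence from a reconstituted split reporter in HEK293T cells, 8 h after chemical addition. Only increases in signal versus DMSO were fit.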

[10] = biological target: Bile acid receptor (Homo sapiens) (UniProt Q96RI1); experiment: OT_FXR_FXRSRC1_1440: Odyssey Thera (OT) 24-hour HEK293T Protein-Complementation Assay for Farnesoid X receptor/SRC-1 Co-activator (AID 2283384)
How it was run: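 Protein-fragment complementation: FXR and SRC-1 fused to reporter fragments that reassemble on interaction, read by fluorescence intensity. Human HEK293T cells measured 24 h post-dose; positive-direction fit versus DMSO.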

[11] = biological target: Retinoic acid receptor RXR-alpha (Homo sapiens) (UniProt P19793); experiment: OT_NURR1_NURR1RXRa_0480: Odyssey Thera (OT) 8-hour HEK293T Protein Complementation Assay for Nurr1/retinoid X receptor (RXR) (AID 2283385)
Chain of Retinoic acid receptor RXR-alpha (Homo sapiens) (P19793 whole entry, looked up, the tested form may be a part): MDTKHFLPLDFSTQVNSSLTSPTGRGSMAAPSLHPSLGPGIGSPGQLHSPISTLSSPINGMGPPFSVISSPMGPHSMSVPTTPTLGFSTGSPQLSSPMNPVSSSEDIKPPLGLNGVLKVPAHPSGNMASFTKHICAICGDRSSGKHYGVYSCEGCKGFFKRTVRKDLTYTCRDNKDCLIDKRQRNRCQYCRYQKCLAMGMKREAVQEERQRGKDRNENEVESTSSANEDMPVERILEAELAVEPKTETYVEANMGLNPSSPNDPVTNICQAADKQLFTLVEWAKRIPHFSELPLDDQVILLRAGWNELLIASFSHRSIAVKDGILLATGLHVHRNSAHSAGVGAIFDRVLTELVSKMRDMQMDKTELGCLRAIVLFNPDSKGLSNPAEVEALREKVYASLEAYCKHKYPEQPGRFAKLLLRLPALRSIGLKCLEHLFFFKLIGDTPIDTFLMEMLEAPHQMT
How it was run: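 Interaction of Nurr1 with RXRα read as reconstituted reporter fluorescence in a HEK293T fragment-complementation system, 8 h post-treatment; increase over DMSO baseline analysed.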

[12] = biological target: Retinoic acid receptor RXR-alpha (Homo sapiens) (UniProt P19793); experiment: OT_NURR1_NURR1RXRa_1440: Odyssey Thera (OT) 24-hour HEK293T Protein Complementation Assay for Nurr1/retinoid X receptor (RXR) (AID 2283386)
How it was run: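 Gain in fluorescence, fitted relative to DMSO, reflects Nurr1–RXRα association in HEK293T cells after 24 h dosing. Bait and prey are each linked to a reporter-protein fragment that reassembles on interaction.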

[13] = CEETOX_H295R_11DCORT: CeeTox H295R High-throughput Steroidogenesis Assay for 11-Deoxycortisol (11DCORT) (AID 2283432; active means hit-call score of the fitted dose curve at least 0.9, where 1 is the maximum; inactive means score below 0.9;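 on AC50: human adrenal H295R cells prestimulated with 10 µM forskolin for 48 h; 11-deoxycortisol secreted into the medium measured by LC-MS/MS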); conditions: actives raise or lower the signal
How it was run: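 H295R cells prestimulated 48 h with 10 uM forskolin, then exposed 48 h to chemical in 0.1% DMSO. 11-Deoxycortisol in medium quantified by HPLC-MS/MS after MTBE extraction; bidirectional fit versus DMSO. MTT viability read in same wells.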

[14] = CEETOX_H295R_OHPREG: CeeTox H295R High-throughput Steroidogenesis Assay for OH-Pregnenolone (OHPREG) (AID 2283434; active means hit-call score of the fitted dose curve at least 0.9, where 1 is the maximum; inactive means score below 0.9); conditions: actives raise or lower the signal
How it was run: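 H295R, 10 uM forskolin pre-stim 48 h; test chemical 48 h, 0.1% DMSO final. MTBE extraction, reverse-phase C18 HPLC-ESI+ MS/MS of medium. Gain/loss vs DMSO; viability by MTT in same wells.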

[15] = CEETOX_H295R_ANDR: CeeTox H295R High-throughput Steroidogenesis Assay for Androstenedione (ANDR) (AID 2283436; active means hit-call score of the fitted dose curve at least 0.9, where 1 is the maximum; inactive means score below 0.9;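 further: human H295R adrenal cells exposed for 48 h with androstenedione measured in medium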); conditions: actives raise or lower the signal
How it was run: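 48 h chemical exposure, H295R cells, DMEM/F12 + ITS+ and Nu-Serum. Medium androstenedione: MTBE extraction, C18 reverse-phase HPLC, ESI+ MS/MS. Fit bidirectional vs DMSO; MTT viability in same wells.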

[16] = CEETOX_H295R_CORTIC: CeeTox H295R High-throughput Steroidogenesis Assay for Corticosterone (CORTIC) (AID 2283437; active means hit-call score of the fitted dose curve at least 0.9, where 1 is the maximum; inactive means score below 0.9;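 further: corticosterone secreted into medium quantified by mass spectrometry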); conditions: actives raise or lower the signal
How it was run: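 48 h forskolin (10 uM) prestim, then 48 h chemical exposure, final DMSO 0.1%. Readout: corticosterone in medium by LC-MS/MS after MTBE extraction. Gain/loss fit vs DMSO; MTT viability in same wells.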

[17] = CEETOX_H295R_CORTISOL: CeeTox H295R High-throughput Steroidogenesis Assay for Cortisol (AID 2283438; active means hit-call score of the fitted dose curve at least 0.9, where 1 is the maximum; inactive means score below 0.9); conditions: actives raise or lower the signal
How it was run: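 Cortisol measured by HPLC-MS/MS after MTBE extraction of medium from H295R cells exposed 48 h to chemical (0.1% DMSO), following 48 h prestimulation with 10 uM forskolin. Viability assessed by MTT in the same wells.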

[18] = CEETOX_H295R_DOC: CeeTox H295R High-throughput Steroidogenesis Assay for DOC (AID 2283439; active means hit-call score of the fitted dose curve at least 0.9, where 1 is the maximum; inactive means score below 0.9); conditions: actives raise or lower the signal
How it was run: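 11-Deoxycorticosterone quantified in medium by MTBE extraction and HPLC-MS/MS after 48 h chemical exposure (0.1% DMSO) of forskolin-primed (10 uM, 48 h) H295R cells. Same-well MTT viability; data fitted bidirectionally against DMSO.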

[19] = CEETOX_H295R_ESTRADIOL: CeeTox H295R High-throughput Steroidogenesis Assay for Estradiol (AID 2283440; active means hit-call score of the fitted dose curve at least 0.9, where 1 is the maximum; inactive means score below 0.9;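 further: estradiol secreted into medium quantified by LC-MS/MS after dansyl derivatisation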); conditions: actives raise or lower the signal
How it was run: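 Following OECD 456 with minor changes, H295R cells received 10 uM forskolin for 48 h and then test chemical for 48 h. Hormone output was read by HPLC-MS/MS, with cytotoxic concentrations diluted until MTT viability reached ≥70%.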

[20] = CEETOX_H295R_ESTRONE: CeeTox H295R High-throughput Steroidogenesis Assay for Estrone (AID 2283441; active means hit-call score of the fitted dose curve at least 0.9, where 1 is the maximum; inactive means score below 0.9); conditions: actives raise or lower the signal
How it was run: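 Estrone secreted into medium quantified by LC-MS/MS after dansyl chloride derivatization, following 48 h chemical exposure (0.1% DMSO final) of forskolin-prestimulated (10 uM, 48 h) H295R cells; gain or loss fitted against DMSO; MTT viability in same wells.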

Measured: AC50

CN(C)C(=O)C1(N2CCCCC2)CCN(CC[C@@]2(c3ccc(Cl)c(Cl)c3)CN(C(=O)c3ccccc3)CCO2)CC1
inactive: [3] | [6] | [7]
active: [1] 2.33 µM | [2] 0.203 µM | [4] 16.8 µM | [5] 14.8 µM

CCCCOC(=O)c1ccc(O)cc1
active: [1] 13.9 µM | [8] 4.49 µM and 5.81 µM and 6.38 µM | [9] 50 µM and 31 µM | [10] 14.6 µM and 16 µM
not listed: [2] | [4] | [5] | [19] | [20]
inactive: all other assays above

Cc1cc(F)ccc1-c1cc(N2CC[C@@H](O)[C@H]2CO)ncc1N(C)C(=O)C(C)(C)c1cc(C(F)(F)F)cc(C(F)(F)F)c1
inactive: [3] | [8] | [4] | [5] | [6] | [7]
active: [1] 5.97 µM | [12] 9.74 µM

O=C(Nc1ccc(Cl)cc1)Nc1ccc(Cl)c(Cl)c1
active: [3] 0.336 µM | [11] 12.5 µM | [13] 0.599 µM | [14] 0.5 µM | [18] 0.417 µM
inactive: all other assays above

CCCC(=O)OCCC(C)C
inactive: [3] | [4] | [9] | [10] | [11] | [12] | [6] | [7]

CCOC(=O)O[C@H](C)OC(=O)c1ccc2c(c1)cc(C(=O)NC1CCN(C(C)C)CC1)n2Cc1cc(-c2ccc(Cl)s2)on1
inactive: [8] | [6] | [7]
active: [1] 1.95 µM | [4] 19.6 µM | [5] 23.8 µM | [10] 74.9 µM

COc1ccc2cc(S(=O)(=O)N[C@H](CC(=O)N[C@H](Cc3ccc(CN4[C@H](C)CCC[C@@H]4C)cc3)C(=O)N(C)C(C)C)c3ccc4c(c3)OCO4)ccc2c1
inactive: [2] | [6] | [7]
active: [4] 15.8 µM | [5] 28.6 µM | [9] 11.1 µM | [11] 11.1 µM

CCN(CC)C(=O)c1cc(S(=O)(=O)Cc2ccccc2)c(N2CCC(c3ccccc3)CC2)cc1N(CC)CCN(C)C
active: [1] 10.4 µM | [2] 2.54 µM | [5] 19 µM | [9] 4.46 µM | [10] 4.38 µM | [11] 4.48 µM | [12] 4.48 µM
inactive: [8] | [4] | [6] | [7]

O=C1c2ccccc2C(=O)N1CCc1noc(-c2ccc(CN3CCCCCC3)s2)n1
active: [1] 6.14 µM | [14] 4.81 µM
inactive: [4] | [5] | [6] | [7]
